# Laboratory results taken from PubChem BioAssay (NCATS).
# Results filed as inconclusive are left out. The source made the active and inactive calls. Unless noted, calls come from the whole dose curve; as a rule, active = well fitted curve in either direction with a large enough effect (not every such curve was filed as active); inconclusive = small, poorly fitted or top-dose-only effect, or another doubt; inactive = flat fitted curve, though single readings scatter.
# Legend:
# [1] = target: Lysosomal acid glucosylceramidase (Homo sapiens) (UniProt P04062); experiment: Glucocerebrosidase-p2 (AID 348; in the data active = potency below about 10 µM; note: potency is the fitted concentration of half-maximal effect); settings: purified GBA, blue fluorogenic substrate, 40 min
# Sequence of Lysosomal acid glucosylceramidase (Homo sapiens) (P04062 whole entry, looked up): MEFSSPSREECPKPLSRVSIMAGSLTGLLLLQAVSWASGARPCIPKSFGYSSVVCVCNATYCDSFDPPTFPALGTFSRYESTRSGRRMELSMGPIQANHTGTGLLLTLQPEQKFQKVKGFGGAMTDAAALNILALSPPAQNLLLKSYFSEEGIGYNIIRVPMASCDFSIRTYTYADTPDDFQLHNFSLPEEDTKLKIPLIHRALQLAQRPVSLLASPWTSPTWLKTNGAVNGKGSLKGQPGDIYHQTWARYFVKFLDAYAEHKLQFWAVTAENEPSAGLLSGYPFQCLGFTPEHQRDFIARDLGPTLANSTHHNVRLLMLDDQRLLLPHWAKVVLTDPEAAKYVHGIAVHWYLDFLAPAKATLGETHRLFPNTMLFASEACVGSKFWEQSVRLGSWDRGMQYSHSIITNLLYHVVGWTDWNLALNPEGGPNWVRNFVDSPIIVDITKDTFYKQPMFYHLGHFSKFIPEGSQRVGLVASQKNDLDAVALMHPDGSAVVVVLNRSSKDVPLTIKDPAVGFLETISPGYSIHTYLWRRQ
# Summary of the method: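 Normal human glucocerebrosidase (0.2 nM) with blue fluorogenic substrate (80 uM final) in citrate/phosphate pH 5.9 with 10mM sodium taurocholate, 0.01% tween-20; 40 min RT, NaOH/glycine stop; fluorescence Ex 365/Em 440; AC50 from a titration from 0.6 nM upwards.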
# [2] = AP1 Signaling Pathway (AID 357); settings: ME-180 AP-1-bla reporter, EGF-induced, beta-lactamase ratio, 5 h; at 7.69 µM (top of the series) unless noted;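 note: ME-180 reporter cells stimulated with EGF at its EC50 level; % is set by controls: 0 for no effect and ±100 for the full control effect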
# Summary of the method: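 Beta-lactamase reporter under AP-1 response element, ME-180 background. Stimulus: EC50 EGF. Compound exposure 5 h, 37 °C. Detection: CCF4, 2.5 h RT, 460/530 nm. Values: AC50 from titration.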
# [3] = Stat Signaling Pathway (AID 446); settings: ME-180 SIE beta-lactamase reporter, IL-6 stimulated, 5 h; at 7.69 µM (top of the series) unless noted;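 note: ME-180 cervical cancer cells given 40 pM IL-6 alongside compound; SIE-controlled beta-lactamase reporter measured as 460/530 nm FRET emission ratio; % is set by controls: 0 for no effect and ±100 for the full control effect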
# Summary of the method: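 Emission at 460 and 530 nm (excitation 405 nm) reports SIE-controlled beta-lactamase in ME-180 cells. Cells received compound with 40 pM IL-6 for 5 hrs at 37 C; data scaled between 300 pM IL-6 and 125 nM JAK-inhibitor controls.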
# [4] = target: Glucocorticoid receptor (Homo sapiens) (UniProt P04150); experiment: GR-EFC Redistribution (AID 451; calls by dose curve; note: potency is the fitted concentration of half-maximal effect); settings: CHO-K1 GR-EFC translocation, beta-gal luminescence, 2 h
# Sequence of Glucocorticoid receptor (Homo sapiens) (P04150 whole entry, looked up, the tested form may be a part): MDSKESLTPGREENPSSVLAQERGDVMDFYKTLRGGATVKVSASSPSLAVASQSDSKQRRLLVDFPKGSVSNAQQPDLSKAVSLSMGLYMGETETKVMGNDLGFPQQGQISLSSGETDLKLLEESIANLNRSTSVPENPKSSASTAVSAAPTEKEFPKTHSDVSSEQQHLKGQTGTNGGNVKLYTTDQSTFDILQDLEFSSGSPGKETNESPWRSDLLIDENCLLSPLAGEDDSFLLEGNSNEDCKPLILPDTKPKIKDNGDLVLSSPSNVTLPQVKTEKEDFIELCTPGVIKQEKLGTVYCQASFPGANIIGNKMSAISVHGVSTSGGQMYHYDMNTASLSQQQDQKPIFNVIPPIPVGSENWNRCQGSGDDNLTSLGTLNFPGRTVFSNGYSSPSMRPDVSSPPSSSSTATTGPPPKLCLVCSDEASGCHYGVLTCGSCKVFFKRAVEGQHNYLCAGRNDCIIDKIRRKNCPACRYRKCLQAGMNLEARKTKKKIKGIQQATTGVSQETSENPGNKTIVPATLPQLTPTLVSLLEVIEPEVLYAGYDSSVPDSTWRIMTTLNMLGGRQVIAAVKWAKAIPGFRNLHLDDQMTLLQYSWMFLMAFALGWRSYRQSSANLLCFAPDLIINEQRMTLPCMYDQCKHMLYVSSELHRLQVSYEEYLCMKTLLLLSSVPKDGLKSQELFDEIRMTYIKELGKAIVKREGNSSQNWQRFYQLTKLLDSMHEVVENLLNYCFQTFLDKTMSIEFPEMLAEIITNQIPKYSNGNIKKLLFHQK
# Summary of the method: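 CHO-K1 cells expressing nuclear EA and GR-ED fragments of b-gal; compounds titrated up to 46 uM final, 2 h at 37 C. GR nuclear translocation read as complemented b-gal luminescence after 1 h RT detection.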
# [5] = target: Mitogen-activated protein kinase 10 (Mus musculus) (UniProt Q61831); experiment: JNK3 AlphaScreen Assay (AID 530); settings: JNK3 lysate, c-Jun phosphorylation; series mostly up to 57.1 µM;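 note: kinase came from lysate of stimulated human HepG2 cells; signal reports phosphorylation of biotinylated GST-cJun 1-79 at Ser73 with 10 µM ATP; % is set by controls: 0 for no effect and ±100 for the full control effect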
# Summary of the method: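 Activity was read by AlphaScreen after JNK3-containing HepG2 lysate (cytokine pre-activated) phosphorylated biotinylated GST-cJun with 10 uM ATP at room temperature. Phospho-Ser73 cJun antibody with Protein-A acceptor beads provided detection.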
# [6] = target: 3',5'-cyclic-AMP phosphodiesterase 4B (Homo sapiens) (UniProt Q07343); experiment: qHTS Assay for Inhibitors of PDE-IV (AID 607; active = well fitted activation curve with a large enough effect in the main read-out, with a control signal flat, not every such curve was filed as active; note: % of control where 0% means no effect); settings: HEK293 ACTOne CNG channel cells, membrane potential fluorescence; series mostly up to 22.9 µM
# Sequence of 3',5'-cyclic-AMP phosphodiesterase 4B (Homo sapiens) (Q07343 whole entry, looked up): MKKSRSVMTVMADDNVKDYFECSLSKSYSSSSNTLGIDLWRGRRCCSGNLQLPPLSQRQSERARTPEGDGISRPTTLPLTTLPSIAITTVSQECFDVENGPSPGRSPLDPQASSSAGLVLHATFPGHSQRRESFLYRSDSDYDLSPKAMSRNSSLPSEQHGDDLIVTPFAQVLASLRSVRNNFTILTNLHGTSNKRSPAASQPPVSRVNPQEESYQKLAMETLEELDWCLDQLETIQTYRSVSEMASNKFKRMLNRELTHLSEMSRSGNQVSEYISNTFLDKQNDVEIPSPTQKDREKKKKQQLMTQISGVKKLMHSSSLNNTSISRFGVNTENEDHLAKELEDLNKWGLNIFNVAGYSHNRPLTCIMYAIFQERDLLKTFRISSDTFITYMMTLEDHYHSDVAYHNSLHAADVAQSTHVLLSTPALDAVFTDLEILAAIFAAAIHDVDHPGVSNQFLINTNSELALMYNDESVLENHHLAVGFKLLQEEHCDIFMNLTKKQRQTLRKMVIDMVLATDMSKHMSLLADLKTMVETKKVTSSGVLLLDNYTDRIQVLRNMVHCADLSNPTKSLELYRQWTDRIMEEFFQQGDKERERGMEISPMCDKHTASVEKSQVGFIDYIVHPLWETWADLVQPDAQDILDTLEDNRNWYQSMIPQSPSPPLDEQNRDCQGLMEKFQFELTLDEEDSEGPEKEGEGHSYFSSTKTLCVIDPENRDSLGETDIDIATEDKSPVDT
# Summary of the method: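 The readout is membrane depolarisation from a cAMP-sensing CNG channel, detected with a potential dye at ex 535/em 590. Cells were HEK293-derived (endogenous PDE-IV) at 1000 cells/well, titrated up to 22.9 uM final.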
# [7] = target: Cytochrome P450 2C19 (Homo sapiens) (UniProt P33261); experiment: qHTS Assay for Inhibitors and Substrates of Cytochrome P450 2C19 (AID 899; active = well fitted curve in the direction sought with a large enough effect; an effect the other way counts as inactive or inconclusive; note: % is set by controls: 0 for no effect and ±100 for the full control effect; nearly all actives have a fitted effect of over 60% in size); settings: recombinant CYP2C19, luciferin-H EGE luminescence; series mostly up to 57.1 µM
# Sequence of Cytochrome P450 2C19 (Homo sapiens) (P33261 whole entry, looked up): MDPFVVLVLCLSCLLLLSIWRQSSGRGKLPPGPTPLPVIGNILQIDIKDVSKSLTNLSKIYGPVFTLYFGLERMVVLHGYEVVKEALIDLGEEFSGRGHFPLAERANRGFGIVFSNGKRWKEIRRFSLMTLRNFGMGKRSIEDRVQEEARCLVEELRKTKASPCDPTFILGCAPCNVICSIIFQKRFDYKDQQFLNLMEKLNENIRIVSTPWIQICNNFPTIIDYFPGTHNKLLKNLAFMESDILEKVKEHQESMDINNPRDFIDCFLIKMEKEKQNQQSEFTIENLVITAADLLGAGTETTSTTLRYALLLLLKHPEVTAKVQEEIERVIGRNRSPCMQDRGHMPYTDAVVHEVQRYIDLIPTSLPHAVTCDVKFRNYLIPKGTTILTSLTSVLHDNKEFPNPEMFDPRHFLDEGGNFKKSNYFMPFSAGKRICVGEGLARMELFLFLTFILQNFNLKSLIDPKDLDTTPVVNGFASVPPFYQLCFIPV
# Summary of the method: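 Signal comes from luciferase acting on luciferin released by CYP2C19-mediated hydroxylation of Luciferin-H EGE, 10uM (KM). Assay mix: 5nM enzyme, 50mM KPO4; 60 min at 37C with NADPH regeneration. Data normalized against 57uM ketoconazole.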
# [8] = qHTS Assay for Lipid Storage Modulators (AID 1519; calls by dose curve); settings: Drosophila S3 cells, BODIPY lipid droplet/cell ratio, laser cytometry, cells loaded with oleic acid; for activity change, negative = inhibition: at 57.5 µM (top of the series)
# Summary of the method: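 Cells seeded at 5,000 per well were treated with compounds over a concentration series and loaded with oleic acid (400 uM, as added). Lipid droplet fluorescence (488 nm excitation, 500-530 nm channel) was read by laser-scanning cytometry and normalized to 20 uM Triacsin C.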
# [9] = Primary qHTS for small molecule stabilizers of the endoplasmic reticulum resident proteome: Secreted ER Calcium Modulated Protein (SERCaMP) assay (AID 1508630; active = well fitted curve in the direction sought with a large enough effect; an effect the other way counts as inactive or inconclusive; note: % is set by controls: 0 for no effect and ±100 for the full control effect); settings: SH-SY5Y GLuc-SERCaMP (Gaussia luciferase released on ER calcium loss) secretion, thapsigargin, luminescence; series mostly up to 38.4 µM
# Summary of the method: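 The SH-SY5Y reporter protocol was run at 3 concentrations up to 38.3 uM (primary) or 11 concentrations (follow-up): 16 h compound, 100 nM thapsigargin for 4 h, then extracellular luciferase luminescence.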
# [10] = target: Cytochrome P450 3A4 (Homo sapiens) (UniProt P08684); experiment: qHTS Assay for Activators of Cytochrome P450 3A4 (AID 885; active = well fitted curve in the direction sought with a large enough effect; an effect the other way counts as inactive or inconclusive; note: nearly all actives have a fitted effect of over 65% in size); settings: recombinant CYP3A4, Luciferin-PPXE luminescence, 60 min; series mostly up to 57.1 µM
# Sequence of Cytochrome P450 3A4 (Homo sapiens) (P08684 whole entry, looked up): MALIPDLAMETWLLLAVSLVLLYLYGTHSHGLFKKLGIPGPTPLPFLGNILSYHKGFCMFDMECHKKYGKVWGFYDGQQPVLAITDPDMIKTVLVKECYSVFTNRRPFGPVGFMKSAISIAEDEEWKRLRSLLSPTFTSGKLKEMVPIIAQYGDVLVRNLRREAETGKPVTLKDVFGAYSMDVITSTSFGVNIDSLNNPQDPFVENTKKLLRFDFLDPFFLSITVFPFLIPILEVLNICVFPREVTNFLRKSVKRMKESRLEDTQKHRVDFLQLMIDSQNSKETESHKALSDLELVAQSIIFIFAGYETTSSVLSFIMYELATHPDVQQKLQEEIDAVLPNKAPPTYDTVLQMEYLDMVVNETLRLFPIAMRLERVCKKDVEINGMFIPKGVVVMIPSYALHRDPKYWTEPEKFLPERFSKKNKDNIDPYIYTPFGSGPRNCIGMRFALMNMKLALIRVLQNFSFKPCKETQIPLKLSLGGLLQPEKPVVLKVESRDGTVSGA
# Summary of the method: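 Activators are scored by enhanced luminescence from CYP3A4 conversion of luciferin-PPXE (25uM, equal to KM) to luciferin, after 60 min at RT with an NADPH-regenerating system.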
# [11] = qHTS Assay for Identification of Small Molecule Agonists for Hypoxia Response Element Signaling Pathway (AID 914; active = well fitted activation curve with a large enough effect in the signal ratio, with a control signal flat, not every such curve was filed as active; the % refers to the signal ratio; note: % of control where 0% means no effect); settings: ME-180 (cervical carcinoma) HRE-bla reporter, beta-lactamase ratio, CoCl2, 17 h; activation: stronger effect = higher value
# Summary of the method: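 Read-out: CCF4 FRET ratio of 460nm to 530nm emission (excitation 405nm) after 2.5 hours at room temperature, taken from HRE-bla ME-180 cells that had been exposed to compound and EC50 CoCl2 for 17 hours.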
# [12] = measured here: cell count channel max response
# [13] = measured here: lipid channel max response
SMILES,Potency [1],"activity change, negative = inhibition [2]","activity, negative = inhibition [3]",Potency [4],Potency [5],Potency [6],Potency [7],"activity change, negative = inhibition [8]","max response [8, 12]","max response [8, 13]",outcome [9],Potency [10],activation [11]
COC(=O)N1CCC2(CCCN(c3ccncc3)C2)CC1,> 11.4 µM (inactive),-3.28% (inactive),5.05% (inactive),> 46 µM (inactive),inactive,inactive,inactive,5.16% (inactive),21.3%,29.2%,inactive,–,–
O=C(c1cnccn1)N1CCC2(CCN(Cc3ccccc3)CC2)CC1,> 11.4 µM (inactive),12.5% (inactive),-1.26% (inactive),> 46 µM (inactive),inactive,inactive,–,2.37% (inactive),7.12%,14.3%,inactive,–,–
COc1ccccc1CN1CC2(CCN(C(=O)c3cccc(F)c3)CC2)C1,> 11.4 µM (inactive),-3.72% (inactive),0.108% (inactive),> 46 µM (inactive),inactive,inactive,–,3.26% (inactive),8.06%,13.5%,inactive,–,–
COc1ccccc1CN1CCC2(CC1)CCN(C(=O)c1csnn1)CC2,> 11.4 µM (inactive),0.316% (inactive),-5.49% (inactive),> 46 µM (inactive),inactive,inactive,–,5.71% (inactive),16.4%,24.4%,inactive,inactive,–
COCC(=O)N1CCC2(CC1)CCN(c1ccccc1)CC2,> 11.4 µM (inactive),-2.33% (inactive),-2.7% (inactive),> 46 µM (inactive),inactive,inactive,–,-1.96% (inactive),4.08%,3.97%,inactive,–,–
CS(=O)(=O)N1CCC2(CCCN(Cc3ccc(C#N)cc3)C2)CC1,> 11.4 µM (inactive),-16.1% (inactive),-15% (inactive),> 46 µM (inactive),inactive,inactive,–,1.06% (inactive),-8.06%,-6.26%,inactive,–,–
O=C(c1cc(C(F)(F)F)cc(C(F)(F)F)c1)N1CCC2(CCCN(Cc3ccccc3)C2)CC1,> 11.4 µM (inactive),15.8% (inactive),-0.518% (inactive),> 46 µM (inactive),inactive,inactive,–,-0.673% (inactive),4.9%,5.21%,inactive,–,–
O=C(c1cnccn1)N1CCC2(CCCN(Cc3ccccc3)C2)CC1,> 11.4 µM (inactive),-6.44% (inactive),-11.8% (inactive),> 46 µM (inactive),inactive,inactive,–,1.18% (inactive),14.6%,17.1%,inactive,–,16.9% (inactive)
Cc1noc(C)c1C(=O)N1CCC2(CC1)CCN(c1ccccn1)CC2,> 11.4 µM (inactive),0.789% (inactive),-0.0391% (inactive),> 46 µM (inactive),inactive,inactive,–,5.25% (inactive),8.43%,16.7%,inactive,–,–
COc1ccc(C(=O)N2CCC3(CC2)CN(CC(C)C)C3)cc1,> 11.4 µM (inactive),1.62% (inactive),6.78% (inactive),> 46 µM (inactive),inactive,inactive,–,3.28% (inactive),16.1%,21.1%,inactive,–,–
O=C(c1csnn1)N1CCC2(CCN(Cc3cc(C(F)(F)F)cc(C(F)(F)F)c3)CC2)CC1,> 11.4 µM (inactive),11.5% (inactive),4.05% (inactive),> 46 µM (inactive),inactive,inactive,–,1.96% (inactive),7.55%,11.7%,inactive,–,–
N#Cc1ccc(CN2CC[C@@]3(CCCN(C(=O)c4cccc(F)c4)C3)C2)cc1,> 11.4 µM (inactive),-24.8% (inactive),-4.01% (inactive),> 46 µM (inactive),inactive,inactive,–,-0.514% (inactive),0.82%,2.5%,inactive,–,–
O=C(c1cccc(F)c1)N1CCC2(CC1)CN(c1ccccn1)C2,> 11.4 µM (inactive),6.77% (inactive),-12.3% (inactive),> 46 µM (inactive),–,inactive,–,6.42% (inactive),17.7%,16%,inactive,–,–
COc1ccccc1CN1CCCC2(CCN(S(=O)(=O)c3ccccc3)CC2)C1,> 11.4 µM (inactive),0.799% (inactive),1.94% (inactive),> 46 µM (inactive),inactive,inactive,–,0.969% (inactive),-4.49%,1.25%,inactive,–,-6.58% (inactive)
COc1ccc(C(=O)N2CCC3(CC2)CCN(c2ccncc2)CC3)cc1,> 11.4 µM (inactive),14.4% (inactive),5.85% (inactive),> 46 µM (inactive),inactive,inactive,–,-1.55% (inactive),12.5%,14%,inactive,inactive,–
COc1ccc(C(=O)N2CCC3(CCN(CC(C)C)CC3)CC2)cc1,> 11.4 µM (inactive),-18% (inactive),-2.75% (inactive),> 46 µM (inactive),inactive,inactive,–,-2.62% (inactive),-10.1%,-11.3%,inactive,–,–
